Sampled rows, rich in hits. Any-hit rate of the full collection: about 3.6%.
mHTT-CaM PPI inh: mutant huntingtin-calmodulin interaction inhibitors – biochemical, AlphaScreen, primary screen; AlphaScreen His-mHTT/GST-CaM binding, luminescence; 190,000 tested, 3.6% active; P42858; inhibition, % at 15 µM;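 also: 0% = both proteins with DMSO and 100% = one protein alone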
Pf apPOL block: Pf-apPOL inhibitors, biochemical, fluorescence; Plasmodium falciparum apicoplast DNA polymerase (apPOL); Recombinant Pf-apPOL, molecular beacon fluorescence, 1.5 h; inhibition, % at 10 µM; 210,000 tested, 0.25% active; AID 1794808, 2022
Starred values were filed as active, the others as inactive. Rule as the data show it: active = inhibition above about 50%; inactive = the rest.

For CCOc1ccc(S(=O)(=O)NCCC2CCN(C(=O)c3ccc(C)cc3)CC2)cc1 the results were mHTT-CaM PPI inh 61.6* and Pf apPOL block -3.3.
Screening CCN(CCCNC(=O)c1ccc2c(c1)NC(=O)C1CCCN21)Cc1ccccc1 (configuration not stated) returned mHTT-CaM PPI inh 19.1 and Pf apPOL block 50.4*.
Screening O=C(C1COc2ccccc2O1)N1CCc2nc3cc(-c4ccccc4)[nH]n3c(=O)c2C1 (configuration not stated) returned mHTT-CaM PPI inh 16.0 and Pf apPOL block 2.4.
CC(=Nc1ccc(C)c(C)c1)C1=C(O)CC(C)(C)CC1=O was read as mHTT-CaM PPI inh -5.4 and Pf apPOL block 1.0.
Cc1ccc(C(=O)Nc2ccc(N3CCCC3)cc2)cc1Cl was read as mHTT-CaM PPI inh 99.7* and Pf apPOL block -3.2.
`CC(=O)N(C)CC(=O)N1N=C(c2ccc(F)cc2)CC1c1ccccc1` (configuration not stated) gave mHTT-CaM PPI inh 21.0 and Pf apPOL block 6.8.
Screening Cc1ccc(NC(=O)C(=O)NCCCn2ccnc2)cc1F returned mHTT-CaM PPI inh 16.7 and Pf apPOL block -8.0.
COc1cccc(-n2nc(C(=O)NC3CCCC(C)C3C)c3ccccc3c2=O)c1 (configuration not stated) was read as mHTT-CaM PPI inh -8.0 and Pf apPOL block -4.5.
`Cc1c(Cl)cccc1S(=O)(=O)NCC(O)c1ccc(C(F)(F)F)cc1` (configuration not stated) gave mHTT-CaM PPI inh 68.0* and Pf apPOL block -5.9.
Cc1oc(C2CCN(C(=O)COc3ccc(F)cc3)CC2)nc1C(=O)N1CCCC1 was read as mHTT-CaM PPI inh -0.1 and Pf apPOL block -8.7.
For CC(=O)NCC(=O)N1CCCC2(C1)Nc1ccccc1NC2=NCc1ccccc1 (configuration not stated) the results were mHTT-CaM PPI inh 12.3 and Pf apPOL block -2.7.
N/C(=N\OC(=O)N1c2ccccc2Sc2ccccc21)c1ccccc1Cl was read as mHTT-CaM PPI inh inactive and Pf apPOL block -8.6.
CSCCC(C)(O)CNC(=O)C(C)(C)Oc1ccc(Cl)cc1 (configuration not stated) was read as mHTT-CaM PPI inh -14.1 and Pf apPOL block -5.6.
Screening COc1ccccc1NC(=O)c1c(NCc2cccnc2)sc2c1CCCCC2 returned mHTT-CaM PPI inh 80.0* and Pf apPOL block -19.2.
`O=[N+]([O-])c1ccc(CSc2ccccn2)cc1` gave Pf apPOL block -0.4.
For Cn1cccc1/C=N/NC(=O)c1cccs1 the results were mHTT-CaM PPI inh inactive.
Screening Fc1ccc(-c2ccc(CNCc3ccco3)o2)cc1 returned mHTT-CaM PPI inh 8.9 and Pf apPOL block -1.7.
`Cc1cc(C)c(C)c(S(=O)(=O)N2CCC(c3noc(-c4ccccc4)n3)CC2)c1C` gave mHTT-CaM PPI inh -4.9 and Pf apPOL block -4.2.
O=C(CN1C(=O)C(c2ccc(Cl)cc2)=NC12CCCCC2)Nc1cccc(F)c1 was read as mHTT-CaM PPI inh 75.6* and Pf apPOL block -5.9.
For CC(C)c1cc(C2CCCN2C(=O)C(C)(C)C)no1 (configuration not stated) the results were mHTT-CaM PPI inh -5.5 and Pf apPOL block -2.6.
NC1=C(Nc2ccccc2)C(=O)c2ccccc2C1=O was read as mHTT-CaM PPI inh 93.4* and Pf apPOL block -5.6.
`Cc1ccc(C(=O)O)cc1-c1ccc(/C=C/[N+](=O)[O-])o1` gave mHTT-CaM PPI inh 30.0 and Pf apPOL block 7.6.
Screening CCn1c(=O)c(N2CCCC(C(=O)NCCCN3CCCCCC3)C2)nc2ccccc21 (configuration not stated) returned mHTT-CaM PPI inh 93.6* and Pf apPOL block -3.7.
Screening CCN(CC)c1ccc(/C=C2/N=C(c3ccc(F)cc3)OC2=O)cc1 returned mHTT-CaM PPI inh 1.0 and Pf apPOL block -4.3.
Cn1c(NC(=O)c2ccco2)nc2ccccc21 was read as mHTT-CaM PPI inh 0.3 and Pf apPOL block -0.6.
Screening COc1cc(OC)c2c(-c3ccccc3)cc(=O)oc2c1C(CC(=O)N1CCOCC1)c1ccc2c(c1)OCO2 (configuration not stated) returned mHTT-CaM PPI inh 34.2 and Pf apPOL block -4.2.
`O=C(CC1CC1)NC1CCc2[nH]c3ccc(Cl)cc3c2C1` (configuration not stated) gave mHTT-CaM PPI inh 87.6* and Pf apPOL block 2.1.
O=c1[nH]c(-c2ccc3c(c2)OCO3)cn1-c1ccccc1 was read as mHTT-CaM PPI inh 7.0 and Pf apPOL block 0.0.
